From publication PMC10668032, “Altered binding affinity of SIX1-Q177R correlates with enhanced WNT5A and WNT pathway effector expression in Wilms tumor” come the findings set out here.

In all, about 33,000 sequences were measured (“e-score”: median about -0.05, highest 2% from about 0.38 on). Only a selection was taken, and the highest values are over-represented in it overall.

The target in this experiment is T1, SIX1-Q177R homeodomain (human, UniProt Q15475 108-198, Q177R).
T1 sequence: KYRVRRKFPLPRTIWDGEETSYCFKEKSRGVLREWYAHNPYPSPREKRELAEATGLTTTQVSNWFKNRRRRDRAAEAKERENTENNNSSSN
Nature of the experiment: universal protein binding microarray; Universal all-10-mer PBM (8x60K, AMADID 030236), 300 nM GST-tagged protein, Alexa Fluor 488 anti-GST; buffer, salt, pH and temperature not stated (as in Berger); high values mean tight binding. The conditions noted are these: protein: ivt; tags: N-terminal GST; dsDNA, one strand shown. Put shortly: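 GST-tagged homeodomains were made by in vitro transcription/translation and quantified by anti-GST western blot against a recombinant GST standard curve. They were applied in duplicate at 300 nM final concentration to universal 'all 10-mer' protein binding microarrays (8×60K format). Binding was quantified as 8-mer E-scores with the Universal PBM Analysis Suite.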
Regarding CACTTCCA, the binding signal is 0.202 ± 0.0394 E-score.

Regarding GGAACCCA, the binding signal is 0.181 ± 0.0136 E-score.

CACACCCA: the binding signal amounted to 0.382 ± 0.038 E-score.

Consider CACCGCAC, for which the binding signal is 0.333 ± 0.0118 E-score.

As to CACCTTAG, the binding signal amounted to 0.286 ± 0.00858 E-score.

CACCATTA: the binding signal came to 0.266 ± 0.00672 E-score.

For the sequence GAGGACAC, the binding signal was 0.401 ± 0.00566 E-score.

For ACCCACCA, the binding signal was found to be 0.2 ± 0.00308 E-score.

AACGACAC: the binding signal was 0.4466 ± 0.00332 E-score.

Turning to CTCGGGTC, the binding signal stood at 0.155 ± 0.0227 E-score.

Take TACACTAA: the binding signal stood at 0.381 ± 0.0182 E-score.

Consider CACCTCAC, for which the binding signal worked out at 0.354 ± 0.0133 E-score.

In the case of AACACCAT, the binding signal came to 0.457 ± 0.0053 E-score.

Take ACGGGGTG: the binding signal was 0.338 ± 0.0174 E-score.

With GACACACA, the binding signal came to 0.334 ± 0.044 E-score.

Turning to ACAGGGGT, the binding signal turned out to be 0.266 ± 0.0127 E-score.

As to ACAGACAC, the binding signal amounted to 0.392 ± 0.013 E-score.

As for ATACCACC, the binding signal was found to be 0.25 ± 0.00441 E-score.

Take GGGGTGTA: the binding signal came to 0.4856 ± 0.000757 E-score.

With CATGTGTA, the binding signal stood at 0.2594 ± 0.00165 E-score.

Turning to CCGCCCGA, the binding signal is 0.174 ± 0.00646 E-score.

Regarding GGATAAAC, the binding signal is 0.169 ± 0.0541 E-score.

For AACACGTG, the binding signal amounted to 0.371 ± 0.00902 E-score.

For the sequence CAGTGTCA, the binding signal is 0.4579 ± 0.00161 E-score.

With CGACTCCA, the binding signal stood at 0.275 ± 0.014 E-score.

Take CGTTACCC: the binding signal came out at 0.207 ± 0.026 E-score.

Turning to CTAGTGTC, the binding signal is 0.4067 ± 0.00058 E-score.

Turning to CGTGCACG, the binding signal was found to be 0.17 ± 0.0561 E-score.

Consider CGGGATAC, for which the binding signal stood at 0.281 ± 0.0031 E-score.

CACGGACA: the binding signal is 0.298 ± 0.0109 E-score.

As for AAAGTGTT, the binding signal was determined as 0.285 ± 0.0563 E-score.

For ACTACACC, the binding signal stood at 0.4877 ± 0.000997 E-score.

As for ACCCTGGG, the binding signal was 0.238 ± 0.00896 E-score.

On to ACCTGTAT, for which the binding signal came out at 0.17 ± 0.00632 E-score.

For the sequence CCGGATCG, the binding signal came out at 0.199 ± 0.0134 E-score.

In the case of ACACCTTA, the binding signal is 0.456 ± 0.00729 E-score.

Turning to ACCACGGA, the binding signal is 0.178 ± 0.0145 E-score.

For the sequence GTATCTCA, the binding signal is 0.158 ± 0.00253 E-score.

As for CCCTGCAC, the binding signal was 0.178 ± 0.0222 E-score.

On to TAGTGAGA, for which the binding signal stood at 0.154 ± 0.0331 E-score.

Turning to GCACCAAC, the binding signal worked out at 0.261 ± 0.0127 E-score.

As to GTCTAACA, the binding signal came out at 0.204 ± 0.0271 E-score.

On to ACACACGG, for which the binding signal was determined as 0.301 ± 0.0255 E-score.

In the case of AGCGACAC, the binding signal was found to be 0.465 ± 0.00955 E-score.

With ACCCCATG, the binding signal was 0.226 ± 0.0299 E-score.

As for CACACTAA, the binding signal was 0.204 ± 0.0117 E-score.

Regarding ACTGTGTG, the binding signal was 0.177 ± 0.0389 E-score.

Turning to CACACACC, the binding signal came out at 0.389 ± 0.0305 E-score.

For CGGTGCAA, the binding signal stood at 0.259 ± 0.00579 E-score.

Consider CACACTGA, for which the binding signal is 0.208 ± 0.0349 E-score.

Consider GTTCCGTA, for which the binding signal stood at 0.188 ± 0.0176 E-score.

Take CCCCTACG: the binding signal was 0.181 ± 0.00578 E-score.

In the case of TGGGAACA, the binding signal was 0.172 ± 0.0191 E-score.

Turning to CACGGCTA, the binding signal amounted to 0.182 ± 0.0377 E-score.

ACCCCAGT: the binding signal worked out at 0.27 ± 0.0137 E-score.

Regarding CCGACGCC, the binding signal came to 0.154 ± 0.0342 E-score.

Consider CAGGATAC, for which the binding signal came out at 0.168 ± 0.0209 E-score.

Take GCGTATCC: the binding signal amounted to 0.176 ± 0.00656 E-score.

In the case of AACAGGTG, the binding signal came out at 0.327 ± 0.0196 E-score.

With CAAACACC, the binding signal is 0.4485 ± 0.00209 E-score.

In the case of ACCATGAA, the binding signal amounted to 0.1618 ± 0.00147 E-score.

As for CCGGGTAG, the binding signal was 0.169 ± 0.0152 E-score.

Take GACACGAA: the binding signal turned out to be 0.331 ± 0.0274 E-score.

Regarding AACACTTC, the binding signal amounted to 0.326 ± 0.0413 E-score.

Take GGGTCTCA: the binding signal amounted to 0.162 ± 0.0232 E-score.

As to GCACAACA, the binding signal is 0.156 ± 0.0323 E-score.

As for GTTGGACA, the binding signal came to 0.245 ± 0.0116 E-score.

In the case of CACCTAGA, the binding signal was determined as 0.276 ± 0.00873 E-score.

As to CTTGGGGA, the binding signal amounted to 0.158 ± 0.0109 E-score.

ACCCTGTG: the binding signal came out at 0.207 ± 0.0277 E-score.

Turning to GCGAGTAC, the binding signal is 0.175 ± 0.00781 E-score.

Regarding CCTGGGTA, the binding signal is 0.164 ± 0.00425 E-score.

As to CCCCTGAC, the binding signal stood at 0.271 ± 0.0456 E-score.

For CCCCAAAC, the binding signal stood at 0.197 ± 0.0113 E-score.

In the case of CCCTCTGA, the binding signal stood at 0.153 ± 0.0264 E-score.

On to CACCCGAA, for which the binding signal was 0.276 ± 0.0248 E-score.

As for CTCCTACA, the binding signal is 0.243 ± 0.0252 E-score.

In the case of ACACTGCA, the binding signal worked out at 0.385 ± 0.00749 E-score.

As for GCACCGCA, the binding signal stood at 0.169 ± 0.0396 E-score.

Turning to ACGCTGGG, the binding signal was found to be 0.154 ± 0.0213 E-score.

As for CGGTGAGA, the binding signal is 0.177 ± 0.0168 E-score.

As for GCACACGA, the binding signal turned out to be 0.214 ± 0.0114 E-score.

In the case of AAAACACA, the binding signal is 0.188 ± 0.0109 E-score.

For GTTCAGAA, the binding signal was determined as 0.18 ± 0.0199 E-score.

Consider GGCGGGTA, for which the binding signal was found to be 0.214 ± 0.0165 E-score.

Consider GTGTTTCA, for which the binding signal amounted to 0.357 ± 0.00873 E-score.
